“And” between values parts separate entries of the source, which are not always exact repeats. Identical values can stand only once. About 83,000 compounds went through this panel and 20% of them were active in at least one assay; those are over-represented in the sample as a whole.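 Each cell line was grown in a 96-well plate and treated with one concentration of compound for 48 hours. Values below 10 were considered active.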 The source made the active and inactive calls.

Some test systems named below: SK-MEL-2 melanoma; EKVX NSCLC; UO-31 renal; ACHN renal; CAKI-1 renal; A498 renal; HL-60(TB) leukemia; CCRF-CEM leukemia; TK-10 renal; SN12C renal.
Test in all cases: NCI-60 one-dose screen, 48 h (100 = growth as untreated, 0 = no growth, -100 = all killed)
Holding throughout (details): 10 µM unless noted

Turning to `OCCN=Cc1c[nH]c2ccccc12`, the growth with SK-MEL-2 melanoma was 109% (inactive); in the test on EKVX NSCLC it was 93.8% (inactive); in the test with UO-31 renal, 75.7% (inactive); in the test with ACHN renal, 94.3% (inactive); with CAKI-1 renal, 80.4% (inactive); in the test with A498 renal, 107% (inactive). For the same molecule, the growth is 101% (inactive) with HL-60(TB) leukemia and 114% (inactive) in the test with CCRF-CEM leukemia.
For `COC12CC3(C)C(C4=CC(=O)OC4)CCC3(O)C3CCC4=CC(=O)CCC4(CO1)C32` (centres undefined), the growth in the test with SK-MEL-2 melanoma was 24.9% (inactive); in the test with EKVX NSCLC it was 103% (inactive); in the test with UO-31 renal, 80.7% (inactive); in the test on TK-10 renal it was 101% (inactive); with CAKI-1 renal it was 105% (inactive); with A498 renal, 120% (inactive). For the same molecule, the growth in the test on HL-60(TB) leukemia was 123% (inactive); in the test with CCRF-CEM leukemia, 116% (inactive).
In the case of `C[N+]1(CC#CC[N+]2(C)CCCC2)CCCC1`, the growth in the test with SK-MEL-2 melanoma was 98.5% (inactive); with EKVX NSCLC, 97.5% (inactive); with UO-31 renal, 94.4% (inactive); in the test on ACHN renal, 108% (inactive); in the test on CAKI-1 renal, 97.1% (inactive); in the test on A498 renal, 84.6% (inactive). In addition, the growth with HL-60(TB) leukemia is 94.1% (inactive); in the test on CCRF-CEM leukemia, 107% (inactive).
Turning to `Nc1c(Cl)c(Cl)nc(C(=O)O)c1Cl`, the growth in the test with SK-MEL-2 melanoma is 92.5% (inactive); in the test with EKVX NSCLC it was 86.5% (inactive); in the test with UO-31 renal, 71.1% (inactive); in the test with TK-10 renal, 99.2% (inactive); in the test with CAKI-1 renal, 90.1% (inactive); in the test on A498 renal, 138% (inactive). Also, the growth in the test with HL-60(TB) leukemia was 62.8% (inactive).
`C[C@@H]1C/C=C\C(=O)O[C@H](/C=C/C#C/C=C/C(C)(C)[C@@H](O)c2cccc(O)c2Br)[C@@H](C)/C=C/[C@H](C)C[C@H](OC(N)=O)C1`: the growth with SK-MEL-2 melanoma is 15.1% (inactive); with EKVX NSCLC, 22% (inactive); in the test on UO-31 renal, 3.1% (active); in the test on TK-10 renal it was 43.5% (inactive); in the test on ACHN renal, 35% (inactive); with CAKI-1 renal it was 6.13% (active). Also, the growth is 41% (inactive) in the test with A498 renal, 3.08% (active) with HL-60(TB) leukemia and 25.7% (inactive) in the test on CCRF-CEM leukemia.
As for `CCC(=O)C(CC(C)[N+](C)(C)C)(c1ccccc1)c1ccccc1` (centres undefined), the growth with SK-MEL-2 melanoma was 104% (inactive); in the test on SN12C renal it was 98.2% (inactive); with UO-31 renal, 95.9% (inactive); in the test on TK-10 renal it was 98.1% (inactive); in the test with ACHN renal it was 102% (inactive); in the test on CAKI-1 renal it was 95.4% (inactive). The growth was 111% (inactive) in the test with A498 renal, 109% (inactive) with HL-60(TB) leukemia and 114% (inactive) in the test with CCRF-CEM leukemia.
With `CCC(Br)(CC)C(=O)NC(N)=O`, the growth was 109% (inactive) in the test with SK-MEL-2 melanoma; 107% (inactive) in the test with EKVX NSCLC; 93.2% (inactive) with UO-31 renal; 104% (inactive) with TK-10 renal; 98.2% (inactive) in the test with CAKI-1 renal; 104% (inactive) in the test with A498 renal. Moreover, the growth was 99.6% (inactive) in the test on HL-60(TB) leukemia and 102% (inactive) with CCRF-CEM leukemia.
As to `COC[C@H]1OC(=O)c2coc3c2[C@@]1(C)C1=C(C3=O)[C@@H]2CCC(=O)[C@@]2(C)C[C@H]1OC(C)=O`, the growth is 17.3% (inactive) in the test with SK-MEL-2 melanoma; 42.1% (inactive) in the test with EKVX NSCLC; 31.4% (inactive) in the test on UO-31 renal; 42.2% (inactive) with ACHN renal; 32.2% (inactive) in the test on CAKI-1 renal; 25.8% (inactive) in the test with HL-60(TB) leukemia. Moreover, the growth in the test on CCRF-CEM leukemia was 46.6% (inactive).
With `CCOC(=O)c1ccccc1C(=O)OCC`, the growth is 89.7% (inactive) with SK-MEL-2 melanoma; 80.3% (inactive) in the test with EKVX NSCLC; 84.8% (inactive) with UO-31 renal; 98.2% (inactive) in the test on TK-10 renal; 98.4% (inactive) with ACHN renal; 77.2% (inactive) in the test with CAKI-1 renal. Besides, the growth is 104% (inactive) in the test on A498 renal, 141% (inactive) with HL-60(TB) leukemia and 94.8% (inactive) in the test on CCRF-CEM leukemia.
As for `COc1ccc(N(CC(=O)NCCC[Te]c2ccccc2)C(=O)c2ccccc2)cc1`, the growth in the test on SK-MEL-2 melanoma is 101% (inactive); with SN12C renal it was 19.9% (inactive); in the test with UO-31 renal it was 12.9% (inactive); in the test on TK-10 renal it was 97.7% (inactive); with ACHN renal it was 87.7% (inactive); in the test on CAKI-1 renal, 84.9% (inactive). For the same molecule, the growth is 16.1% (inactive) with A498 renal, 36.9% (inactive) in the test on HL-60(TB) leukemia and 15.1% (inactive) in the test on CCRF-CEM leukemia.
For `CN(C)c1ccc([N+](=O)[O-])c([N+](=O)[O-])c1`, the growth is 90% (inactive) and 103% (inactive) in the test with SK-MEL-2 melanoma; 105% (inactive) and 97.7% (inactive) in the test on SN12C renal; 117% (inactive) and 84.7% (inactive) with UO-31 renal; 135% (inactive) and 114% (inactive) with TK-10 renal; 98.1% (inactive) and 106% (inactive) in the test with ACHN renal; -35% (active) and 87.6% (inactive) with CAKI-1 renal. For the same molecule, the growth with A498 renal is 109% (inactive); with HL-60(TB) leukemia it was 66.7% (inactive) and 88.1% (inactive); in the test on CCRF-CEM leukemia it was 80.9% (inactive) and 94.2% (inactive).
Regarding `CC1=C([Te]c2ccccc2)C(=O)c2ccccc2C1=O`, the growth was 9.62% (active) in the test on SK-MEL-2 melanoma; -38.6% (active) in the test with EKVX NSCLC; -33.4% (active) in the test with UO-31 renal; -33% (active) in the test on TK-10 renal; -86.6% (active) with ACHN renal; -46.5% (active) with CAKI-1 renal. Moreover, the growth is -66% (active) in the test on A498 renal, 12.7% (inactive) in the test on HL-60(TB) leukemia and -44.9% (active) with CCRF-CEM leukemia.
Regarding `CC1(C)S[C@H]2CC[C@H]3OC(=O)[C@@H]1N23`, the growth in the test with SK-MEL-2 melanoma was 94.4% (inactive); in the test on EKVX NSCLC, 88.4% (inactive); with UO-31 renal, 53.9% (inactive); in the test on TK-10 renal it was 91.9% (inactive); in the test with ACHN renal, 114% (inactive); in the test on CAKI-1 renal, 66.6% (inactive). In addition, the growth is 93.1% (inactive) in the test with A498 renal, 60.9% (inactive) in the test with HL-60(TB) leukemia and 82.9% (inactive) with CCRF-CEM leukemia.
